# Hit rate of the full screen: of about 63,000 compounds, about 1,100 (1.7%) were called active. The sample holds actives, similar compounds and a random draw of the others, so the mix is not that of the screen. Measured potencies and affinities stand elsewhere. A number with no mark means an inactive call. Rule as the data show it: active = cytotoxicity above about 50%; inactive = the rest.
# Assay: HPDE-C7 pancreatic duct cell viability loss – fluorescence, HTS (AID 430);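 also: cells exposed to compound for 48 hours before viability readout; 0% = vehicle and 100% = reference cytotoxic drug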
# Details: HPDE-C7 pancreatic duct cells viability, at 10 µM, active compounds read high
row,Compound,cytotoxicity
1,COc1ccccc1-c1nnc(NC(=O)c2ccc(S(=O)(=O)N(C)C)cc2)o1,-2.7%
2,COc1cccc(C(=O)Nc2cccc(-c3nnc(-c4ccccc4)o3)c2)c1,3.9%
3,NC(=O)c1ccsc1NC(=O)COC(=O)c1ccccc1NCc1ccco1,0.6%
4,COc1ccc(-c2[nH]ncc2-c2cnn(-c3ccccc3)c2)c(O)c1,-0.4%
5,CCCN(CCC)S(=O)(=O)c1ccc(C(=O)Nc2nnc(-c3cccc(OC)c3)o2)cc1,66.4% (active)
6,COc1cccc(Oc2cncnc2-c2ccc(OC)cc2O)c1,20.3%
7,COc1cc2[nH]c(=O)n(CCC(=O)N3CCN(c4cccc(C)c4C)CC3)c(=O)c2cc1OC,0.4%
8,COC(=O)c1ccc(Sc2ccc(C)cc2)c(N)c1,9.4%
9,COc1ccc(C(=O)CSc2nnc(-c3ccco3)n2C)cc1,-10.7%
10,O=C(Nc1ccccc1C(=O)N1CCCC1)C1CCN(c2ncccn2)CC1,-9.4%
11,CC(=O)N(CC(=O)Nc1nn(-c2ccccc2)nc1C(N)=O)Cc1ccccc1,-8.2%
12,Cc1oc(C(=O)O)cc1CSc1nnc(-c2ccccc2)n1C,-2.3%
13,Cc1nc(NC(=O)c2ccco2)sc1C(=O)Nc1ccc(Br)cc1,65.7% (active)
14,O=C(O)C1C2C=CC(C2)C1C(=O)Nc1ccc(C(=O)N2CCCCC2)c(Cl)c1 (configuration not stated),-20.1%
15,COc1cc(Cl)ccc1S(=O)(=O)n1nc(C)cc1C,7.8%
16,CCOc1ccc(-c2[nH]ncc2Oc2ccccc2OCC)c(O)c1,53.9% (active)

row,Compound,cytotoxicity
1,COc1cccc(Oc2cnc(N)nc2-c2ccc(OC)cc2O)c1,52% (active)
2,CN1CCN(C(c2cccnc2)c2ccc3cccnc3c2O)CC1 (configuration not stated),-9.1%
3,CCN(Cc1ccccc1)Cc1cc(OC)cc(OC)c1,8%
4,CCN(CC)c1ccc(C(=O)Nc2cccc(F)c2)cc1,34%
5,Cc1ccc2c(c1)NCCO2,5.4%
6,CC1Cc2ccccc2N1C(=O)c1cc2c(=O)n3ccccc3nc2n1C (configuration not stated),13.4%
7,CCOC(=O)c1sc(NC(=O)CSc2nc3c(cc2C#N)CCCCCC3)c(C#N)c1C,79.6% (active)
8,O=C(C1CCN(Cc2ccc(F)cc2)CC1)N(CCO)Cc1ccccc1,2.8%
9,CC1(N2CCCCC2)CC2(O)C(=[N+]1[O-])CCC/C2=N\O (configuration not stated),-1.5%
10,COc1cc(Cn2c(-c3nonc3N)nc3ccccc32)ccc1C,30.4%
11,Nc1nc(-c2ccccc2)cc(C(F)(F)F)n1,-0.7%
12,CCOC(=O)C1C(=O)CC(C)(O)C(C(=O)OCC)C1c1ccccc1OC (configuration not stated),-17.4%
13,Cc1ccc(NC(=O)c2nnn(-c3cc(C)cc(C)c3)c2N)cc1,55.6% (active)
14,O=C(CN1CCOc2ccccc21)N1CCCC1,4.1%
15,CCCc1[nH]nc2c1C1(C(=O)N(C(C)C)c3ccccc31)C(C#N)=C(N)O2 (configuration not stated),-41.8%
16,COc1ccccc1C(=O)OCC(=O)Nc1ccc(OC(F)F)cc1,5.1%
